Measured values from PubChem BioAssay (NCATS).
Unmarked numbers belong to inactive results. The rule behind the calls is not given here.
Potency is the fitted concentration of half-maximal effect.

These compounds were tested on HIV-1 nucleocapsid protein NCp7 (binding to TG oligonucleotide) (assay: HIV Nucleocapsid (AID 346;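 note: potency is for inhibitors that block NC binding and lower polarization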)). Conditions: HIV-1 NC / fluorescein-TGTGTGTG probe, fluorescence polarization.
Procedure, shortened: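 10 nM TG4xF probe with 100 nM nucleocapsid protein in high-salt Hepes pH 7.5 (250mM NaCl) containing 1uM ZnCl2 and reducing agents. Compound inhibition of binding was read as fluorescein polarization after 1 hr at room temperature.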
In the case of `Cc1cnc(CNc2ncnc3ccc(-c4cccc(C#N)c4)cc23)cn1`, the Potency is reported as greater than 20 µM. `COc1ccc2[nH]cc(CCNc3ccnc(-c4ccc(N(C)C)cc4)n3)c2c1` gave a Potency greater than 20 µM. For `COc1ccccc1-c1nc(NCc2ccccc2)c2ccccc2n1`, the Potency was greater than 20 µM. Compound `COc1ccc(CNc2cc(-c3cccnc3)ncn2)c(OC)c1` has a Potency greater than 20 µM. `COc1ccc(CNc2ccnc(-c3ccccc3C(F)(F)F)n2)c(OC)c1` showed a Potency greater than 20 µM. In the case of `O=C(Nc1ccccc1)N1CCC2(CC1)CCN(C(=O)c1csnn1)CC2`, the Potency is reported as greater than 20 µM. In the case of `Cc1cccc(CNc2ccnc(-c3cccc(NS(C)(=O)=O)c3)n2)c1`, the Potency is reported as greater than 20 µM. For `CN(C)c1ncc2nc(-c3ccc(F)cc3)c(=O)n(C3CC3)c2n1`, the Potency was greater than 4 µM. `Cn1cccc1C(=O)N1CCC2(CCCN(c3ncccn3)C2)CC1` gave a Potency greater than 20 µM. `CC(=O)NCCNc1nc(-c2ccccc2CN(C)C)nc2ccccc12` gave a Potency greater than 20 µM. `COCCNc1nc(-c2ccccc2CN(C)C)nc2ccccc12` showed a Potency greater than 20 µM. With `Cc1nc2cnc(N3CCNCC3)nc2n(-c2ccccc2)c1=O` the Potency was greater than 20 µM. For `Cc1noc(C)c1-c1nc(N2CCNCC2)c2ccccc2n1`, the Potency was greater than 20 µM. Compound `COc1ccc(NC(=O)N2CCC3(CC2)CCN(C(=O)c2csnn2)CC3)cc1` has a Potency greater than 20 µM. In the case of `O=C(c1cccc(F)c1)N1CCC2(CC1)CCN(c1ccncc1)CC2`, the Potency is reported as greater than 20 µM. Work on `O=C(c1ccco1)N1CCC2(CC1)CCN(c1ccncc1)CC2` yielded a Potency greater than 20 µM. `COc1cccc(-c2nc(NCCc3c[nH]c4ccc(OC)cc34)c3ccccc3n2)c1` was tested, and the Potency was greater than 20 µM. With `c1ccc2c(N3CCOCC3)nc(-c3ccoc3)nc2c1` the Potency was greater than 20 µM. For `N#CCCn1c(=O)c(-c2ccc(F)cc2)nc2cnc(OCc3ccccc3)nc21`, the Potency was greater than 20 µM. `O=c1c(-c2cccs2)nc2cnc(N3CCOCC3)nc2n1Cc1cccs1` was tested, and the Potency was greater than 4 µM. In the case of `O=C(c1cnccn1)N1CCC2(CC1)CN(Cc1ccccc1)C2`, the Potency is reported as greater than 20 µM. `Fc1ccc(Nc2ccnc(-c3ccoc3)n2)cc1` was tested, and the Potency was greater than 20 µM. `c1ccc(C(c2ccccc2)N2CCCC3(CCNCC3)C2)cc1` showed a Potency greater than 20 µM. In the case of `Cn1cc(-c2nc3cnc(N4CCNCC4)nc3n(CCC#N)c2=O)c2ccccc21`, the Potency is reported as greater than 20 µM. With `COc1ccc(C(=O)N2CCC[C@@]3(CCN(c4ncccn4)C3)C2)cc1` the Potency was greater than 20 µM. Work on `O=C(c1cccc(F)c1)N1CCC2(CC1)CCN(c1ccccc1)CC2` yielded a Potency greater than 20 µM. `Cc1nc2cncnc2n(-c2ccccc2)c1=O` showed a Potency greater than 20 µM. Compound `O=C(c1cccc(F)c1)N1CCC2(CC1)CCN(c1ccc(-c3ccccc3)cc1)CC2` has a Potency greater than 20 µM. `O=C(c1ccco1)N1CCC2(CC1)CCN(c1cccc(-c3ccccc3)c1)CC2` showed a Potency greater than 20 µM. Compound `O=c1c(-c2ccccc2)nc2cncnc2n1Cc1ccccc1` has a Potency greater than 20 µM. `N#Cc1cccc(-c2cc(NCc3cccs3)ncn2)c1` gave a Potency greater than 20 µM. Compound `COc1cccc(-c2nccc(NCc3ccccc3OC)n2)c1` has a Potency greater than 20 µM. With `CC(=O)N1CCC[C@@]2(CCN(C(=O)Nc3cccc(C#N)c3)C2)C1` the Potency was greater than 20 µM. `O=c1c(-c2ccccc2)nc2cncnc2n1Cc1ccccc1Cl` was tested, and the Potency was greater than 20 µM. `COCCn1c(=O)c(-c2ccccc2)nc2cnc(N3CCNCC3)nc21` gave a Potency greater than 20 µM. Work on `Cc1nc2cnc(N3CCOCC3)nc2n(Cc2ccc(F)cc2)c1=O` yielded a Potency greater than 20 µM. `CCNc1ncc2ncc(=O)n(Cc3ccc(F)cc3)c2n1` gave a Potency greater than 20 µM. With `O=c1c(-c2ccc(F)cc2)nc2cnc(N3CCOCC3)nc2n1Cc1ccc(F)cc1` the Potency was greater than 20 µM. With `O=c1c(-c2cc(F)cc(F)c2)nc2cnc(N3CCOCC3)nc2n1C[C@H]1CCCO1` the Potency was greater than 20 µM. In the case of `FC(F)(F)c1ccccc1-c1cncnc1NCc1cccnc1`, the Potency is reported as greater than 20 µM.
